Source: PubChem BioAssay
An excerpt weighted towards active compounds, which were near 32% of everything screened.
PostGolgi ctrl – growth of the yeast control strain, post-Golgi counter-screen; efflux-deficient yeast background strain, growth absorbance A615, 16 h; inhibition, % at 10 µM; 98,000 compounds, 5% hits
CYP2C19 inh – blocks human cytochrome P450 2C19; P33261; CYP2C19 Supersomes, luciferin-H EGE luminescence, 30 min; inhibition, % at 5 µM; 96,000 compounds, 21% hits; AID 778;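 active = CYP2C19 inhibition above a set limit at 5 µM in the primary screen, cut at about 50% in these data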;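 also: plate controls were negative control wells for no effect and 2.5 mM tranylcypromine positive control for full effect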
Target sequence (P33261 whole entry, looked up): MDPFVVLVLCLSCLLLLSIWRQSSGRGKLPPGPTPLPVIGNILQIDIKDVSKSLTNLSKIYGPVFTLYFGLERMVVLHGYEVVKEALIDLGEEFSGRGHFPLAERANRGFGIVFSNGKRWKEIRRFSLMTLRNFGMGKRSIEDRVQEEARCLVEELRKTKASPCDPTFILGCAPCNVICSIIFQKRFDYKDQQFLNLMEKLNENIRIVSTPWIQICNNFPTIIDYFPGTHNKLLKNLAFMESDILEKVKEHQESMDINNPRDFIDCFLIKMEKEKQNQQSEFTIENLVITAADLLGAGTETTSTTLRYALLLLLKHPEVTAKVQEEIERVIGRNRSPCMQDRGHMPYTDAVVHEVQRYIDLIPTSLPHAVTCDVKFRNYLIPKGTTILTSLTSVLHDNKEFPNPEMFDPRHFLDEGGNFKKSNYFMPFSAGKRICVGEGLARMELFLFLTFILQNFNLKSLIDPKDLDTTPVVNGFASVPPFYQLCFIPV
PostGolgi yeast – growth inhibition of a yeast mutant, post-Golgi transport screen; inhibition, % at 10 µM; 98,000 compounds, 0.9% hits; AID 739; post-Golgi transport phenotypic cell assay;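 also: yeast cells grown in 1536-well plates; yeast grown about 18 h at 30C before absorbance read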
CYP2C19 activ – cytochrome P450 2C19 (human) activation | P33261 | recombinant CYP2C19, luciferin-H EGE luminescence; stronger effect = higher value; 0 = fully inhibited enzyme, 1 = untreated enzyme | activation factor at 5 µM | 96,000 tested, under 10 active;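 active = activation factor of at least 2 at 5 µM in the primary screen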;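 also: 0 = wells with 2.5 mM tranylcypromine and 1 = vehicle-only wells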
CYP2C9 inhib – blocks human cytochrome P450 2C9 | CYP2C9 Supersomes, luciferin-H conversion, luminescence | inhibition, % at 5 µM | 96,000 compounds, 20% hits | AID 777;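 active = blocking of liver enzyme CYP2C9 beyond about 50% at 5 µM, limit read from the data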
CYP2C9 act – CYP2C9 (human) activation; P11712; recombinant CYP2C9, luciferin-H conversion, luminescence; stronger effect = higher value; factor 1 = untreated enzyme, 0 = blocked; activation factor at 5 µM; 96,000 compounds, 1.4% hits;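 active = activation factor of 2 or more for CYP2C9 at a 5 µM dose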;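 also: 0 = sulfaphenazole-blocked wells and 1 = vehicle-only wells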
* marks the source's active call; other numbers are inactive results; . = not tested or not shown. Rule as the data show it, unless noted: active = inhibition above about 30%; inactive = the rest.

SMILES | PostGolgi ctrl | CYP2C19 inh | PostGolgi yeast | CYP2C19 activ | CYP2C9 inhib | CYP2C9 act
NC(=O)CSc1nc2c(sc3ccccc32)c(=O)n1CCCN1CCOCC1 | 0 | 16 | 1 | 0.8 | 5 | 1
CC1=C(C(=O)N2CCCCC2)C(c2cccs2)C2=C(CCCC2=O)N1 (stereo not given) | 7 | 5 | 4 | 1 | 4 | 1
NNC(=O)CN1C(c2ccc(Cl)cc2)=Nc2ccc(Br)cc2C1c1ccccc1 (stereo not given) | 22 | 47 | -2 | 0.5 | 58* | 0.4
COc1cc(NS(=O)(=O)c2ccc(Br)cc2)c(OC)cc1NC(=O)c1ccco1 | 26 | 98* | -13 | 0 | 100* | 0
O=C1N2CCSC2=NC1(Nc1ccccn1)C(F)(F)F (stereo not given) | 48* | -1 | 0 | 1 | 5 | 1
CCOC(=O)N1CCN(S(=O)(=O)c2ccc(C)cc2)C1c1ccccc1 (stereo not given) | 11 | 91* | -5 | 0.1 | 70* | 0.3
COc1cc(NC(=O)Cc2ccc(Cl)cc2)ccc1NC(=O)c1ccco1 | 24 | 23 | -9 | 0.8 | 41 | 0.6
C=CCn1c(Cc2nc3ccccc3[nH]2)n[nH]c1=S | -10 | 76* | -9 | 0.2 | 6 | 0.9
Cc1ccc(S(=O)(=O)CCC(=O)Nc2ccc3c(c2)OCO3)cc1 | -7 | 1 | 13 | 1 | 94* | 0.1
COc1cccc(C(=O)N2CCN(C(=O)c3cccc(F)c3)CC2)c1 | 5 | . | -7 | . | . | .
Cc1c(N=Cc2cc3c(cc2Cl)OCO3)c(=O)n(-c2ccccc2)n1C | . | -2 | . | 1 | -1 | 1
COc1ccc(OCC(=O)Nc2ccc(NC(=O)c3ccco3)cc2)cc1 | 3 | 38 | 0 | 0.6 | 38 | 0.6
O=C(N/N=C\c1ccc(Sc2ccccn2)o1)c1cccc(F)c1 | 3 | 59* | 13 | 0.4 | 60* | 0.4
CS(=O)(=O)N1CCc2cc(-c3csc(NC(=O)Cc4cccs4)n3)ccc21 | 0 | 90* | -5 | 0.1 | 83* | 0.2
CCc1cccc(OCCCCNCCO)c1 | 2 | -8 | -2 | 1.1 | -12 | 1.1
CC(C)CCn1c(Br)nc2c1c(=O)n(CC(N)=O)c(=O)n2C | 2 | 9 | 1 | 0.9 | 1 | 1
Cc1nonc1NC(=O)CSc1nnc(-c2ccoc2C)n1C | 0 | 7 | 10 | 0.9 | -10 | 1.1
COC(=O)c1sc(NC(=O)c2cc3c(s2)CCCC3)nc1C | 1 | 11 | -1 | 0.9 | 0 | 1
CC1=C/C(=N\OS(=O)(=O)c2ccccc2)C(C)=CC1=O | 48* | 4 | 36* | 1 | -19 | 1.2
CCOC(=O)C1=C(C)OC(N)=C(C#N)C1c1ccc(OC)c(C)c1OC (stereo not given) | 12 | 73* | 2 | 0.3 | 55* | 0.4
CC1CCCCC1NC(=O)C1CCN(C(=O)c2sccc2-n2cccc2)CC1 (stereo not given) | 2 | 20 | -10 | 0.8 | 7 | 0.9
CN1CCN(C(=O)CN(Cc2ccccc2)S(C)(=O)=O)CC1 | -4 | 25 | -9 | 0.8 | 13 | 0.9
O=C(O)c1ccccc1C(=O)Nc1ccccc1 | 40* | 19 | -1 | 0.8 | 12 | 0.9
COc1ccc(Cl)cc1NC(=O)CN1CCC(n2nnc3ccccc32)CC1 | 19 | . | 7 | . | . | .
Cc1ccc(N(CC(=O)NCC2CCCO2)S(C)(=O)=O)cc1Cl (stereo not given) | 1 | 19 | -7 | 0.8 | -9 | 1.1
SMILES | PostGolgi ctrl | CYP2C19 inh | PostGolgi yeast | CYP2C19 activ | CYP2C9 inhib | CYP2C9 act
COc1ccccc1/C=N/n1cnnc1 | 11 | 3 | -3 | 1 | -1 | 1
Cc1ccc(C(=O)CCC2CCCCC2=O)cc1 (stereo not given) | 25 | 84* | 5 | 0.2 | 42 | 0.6
Cn1cc(C(=O)Nc2cccc(F)c2)cn1 | 20 | 4 | -3 | 1 | 0 | 1
Cc1cc(C)n2c(Nc3ccc4c(c3)OCCO4)c(-c3ccccc3)nc2n1 | 44* | 36 | 10 | 0.6 | 76* | 0.2
CCOC(=O)c1c(C)oc2ccc(NS(=O)(=O)c3ccc4c5c(cccc35)C(=O)N4)cc12 | 9 | . | 7 | . | . | .
COc1nnc(-c2ccc(C)c(S(=O)(=O)NCCO)c2)c2ccccc12 | 16 | -8 | -2 | 1.1 | -24 | 1.2
CCn1c2ccccc2c2cc(C3C(C#N)=C(N)OC4=C3C(=O)CC(C)(C)C4)ccc21 (stereo not given) | . | 2 | . | 1 | 57* | 0.4
COc1ccc(F)c(C2C(C#N)=C(N)Oc3n[nH]c(C(C)(C)C)c32)c1 (stereo not given) | 10 | 70* | 18 | 0.3 | 42 | 0.6
CCOC(=O)C1CCN(C(=O)c2cnn3c(C)cc(C)nc23)CC1 | 7 | 4 | 4 | 1 | 13 | 0.9
COc1ccccc1NC(=O)C1CCCN(S(=O)(=O)c2cnc[nH]2)C1 (stereo not given) | 10 | 62* | -20 | 0.4 | 61* | 0.4
CCOC(=O)C1=C(C)NC(=O)NC1c1ccc(Cl)cc1Cl (stereo not given) | 8 | 68* | 2 | 0.3 | 13 | 0.9
CN(C(=O)c1ccncc1)c1nnc(-c2ccccn2)s1 | 1 | 81* | 3 | 0.2 | 99* | 0
O=S(=O)(NCC1CCCO1)c1ccc2c(c1)OCCO2 (stereo not given) | -3 | 44 | 2 | 0.6 | -3 | 1
Cc1c(-n2c(SCC(=O)O)nnc2-c2ccccc2Cl)c(=O)n(-c2ccccc2)n1C | 1 | . | 1 | . | . | .
C=CCn1c(Cc2cccs2)nnc1SCC(=O)c1ccc2ccccc2c1 | 4 | 55* | 0 | 0.4 | 27 | 0.7
CN(Cc1nc(-c2cccnc2)no1)S(=O)(=O)c1ccccc1 | 1 | 74* | -18 | 0.3 | 15 | 0.9
CC(C)(C)NC(=O)NC(=O)CN1CCN(c2ncc(C(F)(F)F)cc2Cl)CC1 | 32* | 26 | -3 | 0.7 | 23 | 0.8
COC(=O)CSc1nc2ccccc2c(=O)n1C | -2 | 11 | 22 | 0.9 | 0 | 1
O=c1c2ccccc2nnn1CSc1nnc2ccccn12 | 9 | 48 | 13 | 0.5 | -9 | 1.1
CCOC(=O)c1cnc(SC2CC(=O)N(c3ccc(C)cc3)C2=O)nc1N (stereo not given) | 12 | -3 | 9 | 1 | 23 | 0.8
CC(=O)Nc1nonc1-n1nnc(C(=O)NCc2ccccc2)c1C | 5 | 83* | 10 | 0.2 | 70* | 0.3
O=C1CC(SC(=Nc2ccccc2)Nc2ccccc2)C(=O)N1c1cccc(Cl)c1 (stereo not given) | 33* | 29 | 5 | 0.7 | 43 | 0.6
CC(=O)n1cc(C2C(=O)CCCC2=O)c2ccccc21 | 3 | -5 | 6 | 1 | 1 | 1
O=c1c2ccccc2nc(SCc2cn3ccsc3n2)n1-c1ccccc1F | 8 | 77* | 4 | 0.2 | 99* | 0
CC(C)CCn1cnc2c(cnn2-c2ccc(Cl)cc2)c1=O | 3 | 32 | -4 | 0.7 | 71* | 0.3
COc1ccc(CSc2n[nH]c(C)n2)cc1Br | 9 | 39 | 17 | 0.6 | 14 | 0.9
